Screening results (PubChem)
Compounds with a hit are over-represented: about 7.9% of the library has one in this group of screens.
HCMV inh – human cytomegalovirus inhibition | 410,000 tested, 4.5% active | HFF cells, HCMV-luciferase reporter, 72 h; hits give low values | activity change, negative = inhibition, % at 57.5 µM; in the data active = activity change below about -60%; inconclusive = no clear call, values can overlap the other calls; inactive = above about -39%
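Screen run at 2 compound doses on HFFs infected with reporter HCMV, MOI 1 PFU/cell. Luciferase activity from cell lysates at 72 h post infection gave inhibition relative to buffer-only and Salinomycin wells.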
LASV entry inh – Lassa virus entry inhibition. Potency, µM (titrated, usually from 37.9 µM), for inactives: at the top dose activity change, negative = inhibition, most hits filed as inhibitors. Lassa virus pseudotype entry inhibition, cell reporter. 300,000 tested, 1.2% active. AID 540256; calls by dose curve; tested in HEK293 cells; also: potency is read from the fitted curve at half-maximal effect; nearly all actives have a fitted effect of over 50% in size
HCV inhibitor – HCV inhibition. AID 651820. Huh7.5.1 HCVcc-Cre infection, luciferase reporter, 44 h. 340,000 tested, 3.4% active. Potency, µM (top dose mostly 41.8 µM), for inactives: at the highest dose activity change, negative = inhibition, most hits filed as inhibitors; active = well fitted inhibition curve with a large enough effect; inconclusive = small, poorly fitted or top-dose-only effect, or another doubt; inactive = no such curve, though single readings can be large or run the other way; also: potency is read from the fitted curve at half-maximal effect
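Compounds are dispensed onto cells plated 4 h earlier at 1,000 per well, with HCVcc-Cre virus (about 0.5 moi) added next. Following 44 h of culture, luminescent signal is measured for 15 sec after 15 min with substrate at room temperature.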
FMDV inh – foot and mouth disease virus antiviral activity. FMDV antiviral cell-based qHTS. Potency, µM (highest dose often 57.9 µM), inactives show at the highest dose activity change, negative = inhibition, hits mostly inhibitors. 410,000 tested, 1.2% active. AID 1159524; calls by dose curve; tested in HEK293T cells; also: read-out not given here; potency is read from the fitted curve at half-maximal effect; nearly all actives have a fitted effect of over 45% in size
Marburg entry inh – inhibitors of Marburg virus binding or cell entry; 300,000 tested, 1.8% active; AID 540276; Marburg virus pseudotyped entry inhibition, cell reporter; Potency, µM (titrated, usually from 37.8 µM), for the others: at the top dose activity change, negative = inhibition, most hits filed as inhibitors; calls by dose curve; tested in HEK293 cells; also: potency is read from the fitted curve at half-maximal effect
* hit, by the source's call; ? = inconclusive; / = no result shown; [ ] = another dose, or the depositor's remark. % is scaled to controls: 0 for no effect and ±100 for the full control effect.

SMILES | HCMV inh | LASV entry inh | HCV inhibitor | FMDV inh | Marburg entry inh
CN(C)CCCN(Cc1cc2cc3c(cc2[nH]c1=O)OCO3)C(=S)Nc1cccc(Cl)c1 | ? | ? | 10µM* | -28% | ?
COc1ccc(C(=O)CN2CCN(CCN3C(=O)c4cccc5cccc(c45)C3=O)CC2)cc1 | -22 | / | 10µM* | ? | /
COc1ccc(NC(=O)C2=C(C)Nc3nc(CCCO)nn3C2c2ccc(O)cc2)cc1 (stereo not given) | 3 | ? | / | -8% | /
Cc1cc(C(=O)OCC(=O)NCc2ccco2)c(C)n1-c1ccc(F)cc1 | ? | 10µM* | ? | ? | ?
Cc1nc2ccccc2nc1CN1CCOc2ccc(C(C)(O)COc3ccccc3)cc2C1 (stereo not given) | / | / | / | 3% | /
COc1cc(/C=C2\CC/C(=C\c3cc(OC)c(O)c(OC)c3)C2=O)cc(OC)c1O | -98* | -23% | ? | 22µM* | ?
CCOc1ccc(NC(=O)COc2cccc3cccnc23)cc1S(=O)(=O)N1CCCC1 | -11 | / | / | -10% | /
CCOC(=O)c1ccc(S(=O)(=O)Nc2ccc(N3CCOCC3)cc2)cc1 | -24 | ? | -12% | -2% | -4%[46.1 µM]
COc1cccc(N=Nc2ccc3cccnc3c2O)c1 | -100* | / | 2µM* | 35% | /
CN(Cc1ccco1)c1ccnc(-c2ccccc2C(F)(F)F)n1 | / | / | / | -6% | /
Cn1c(=O)[nH]c(=O)c2c1nc(Br)n2CCOc1ccccc1 | 34 | 8% | -21% | 18µM* | 8%
O=C(c1cc(-c2ccc(Br)cc2)on1)N1CCOCC1 | -4 | 2.5µM* | -19% | 21% | ?
CCCCCn1nnnc1-c1nc2cc(C)c(C)cc2[nH]c1=O | -5 | / | / | -28% | /
Cc1cccnc1NC(=O)CSc1nnc(CNC(=O)c2cccc([N+](=O)[O-])c2)n1C | 26 | 2% | -1% | -16% | 12%
COc1cccc(OCCNS(=O)(=O)c2ccccc2[N+](=O)[O-])c1 | 9 | / | -1% | 9% | /
COc1cc(OC)c2c(-c3cccc(-c4ccc(N(C)C)cc4)c3)cc(=O)oc2c1 | -73* | / | ? | -6% | /
CCCN1C(=O)c2ccccc2NC1c1cc(OC)c(OC)c(OC)c1 (stereo not given) | 23 | -21% | 15% | -6% | -13%
O=C(Nc1ccc(Oc2cccnc2)cc1)c1ccc([N+](=O)[O-])cc1 | -17 | 0% | ? | -5% | 2%[46.1 µM]
O=S(=O)(c1cc(O)ccc1O)c1cccc2c(S(=O)(=O)c3cc(O)ccc3O)cccc12 | -22 | / | 10µM* | 13% | /
CCN(c1ccc(NC(=O)CCc2nc3sc4c(c3c(=O)[nH]2)CCCC4)cc1)C(C)C | -34 | 0% | ? | -18% | -24%
O=c1cc(CSc2nnc(COc3ccccc3)o2)c2ccccc2[nH]1 | 2 | 23µM* | 12% | -24% | ?
COc1ccc(/C=N/OCC(=O)NCC(C)C)c(OC)c1 | -34 | -14%[46.1 µM] | -11% | -17% | 12%[46.1 µM]
CCN(c1ccccc1)S(=O)(=O)c1cc(C(=O)NCC(c2ccc(OC)cc2)N(C)C)ccc1C (stereo not given) | -13 | / | 10µM* | -9% | /
COc1cc(=O)n2c(c1C(=O)NCc1nonc1C)CCN(C(=O)c1cccc(C)c1C)CC2 | / | / | / | -2% | /
CSCc1cc(N(C)c2ccccc2)nc(-c2ccccn2)n1 | -85* | / | 2.8µM* | 0% | /
SMILES | HCMV inh | LASV entry inh | HCV inhibitor | FMDV inh | Marburg entry inh
Cc1cccc(N2C(=O)C(Oc3ccc(Cl)cc3Cl)C2C(=O)O)c1C (stereo not given) | -10 | 0% | 32% | ? | 1%
Cn1c(=O)c2c(nc(Br)n2Cc2ccc3ccccc3c2)n(C)c1=O | -14 | -18% | ? | 14µM* | -19%
N=c1c2c(n(Cc3ccc(F)cc3)c3c1CCC3)CCCC2 | -100* | / | -25% | ? | /
CC(C)c1ccc(CN(C(=O)c2cccs2)C2CCS(=O)(=O)C2)cc1 (stereo not given) | -69* | ? | 6% | ? | -12%[46.1 µM]
CN(C)S(=O)(=O)N1CCN(C(=O)N2CCCCC2)CC1 | 39 | 12% | -2% | / | -2%
CN(C)c1ccc(NC(=O)CSc2nc3ccccc3c(=O)n2C2CCCCC2)cc1 | ? | ? | ? | -19% | -25%
C[C@H]1CN=C(N(C)C)N1CCCC1CCCCC1 | -22 | / | ? | -29% | /
Cn1c(=O)c2c(-c3ccccc3)n3c(c2n(C)c1=O)C(c1ccc([N+](=O)[O-])cc1)Nc1ccccc1-3 (stereo not given) | -68* | -24%[46.1 µM] | / | -29% | ?
c1ccc(COc2ncnc3c2ncn3CCCNCC2CCCO2)cc1 (stereo not given) | -4 | / | -51% | -4% | /
O=C(Nc1ccc([N+](=O)[O-])cc1)c1nc[nH]c1C(=O)NC1CCCCC1 | -18 | 1% | -12% | -10% | -5%
CC(=O)N1c2ccccc2C(=O)C1N1CCN(c2cccc(C(F)(F)F)c2)CC1 (stereo not given) | ? | -2%[46.1 µM] | / | -20% | /
CC1(C)[C@@]2(C(=O)N(CCC#N)CCC#N)CC[C@]1(C)C(=O)C2 | / | / | / | / | -2%
COc1ccccc1CN1CCN(Cc2nc(-c3ccc(C)cc3)oc2C)CC1 | 70 | / | ? | -24% | /
O=C(NCC(c1ccco1)N1CCCCC1)c1ccc([N+](=O)[O-])s1 (stereo not given) | 9 | ? | 0.56µM* | -9% | ?
COc1ccc(C2(C(=O)NCC3Cc4cccc(-c5nc(C)cnc5C)c4O3)CCCC2)cc1 (stereo not given) | / | / | / | -9% | /
Cc1noc(C)c1COc1ccc(C(=O)OCC(=O)Nc2cccc(S(=O)(=O)N3CCOCC3)c2)cc1 | 46 | 2% | ? | -23% | 14%
Cc1nn2c(CN(C(=O)COc3ccccc3)c3ccccc3)nnc2c2ccccc12 | -68* | 4% | 15% | -9% | -5%
CC(C)c1ccc(S(=O)(=O)c2cn(CC(=O)Nc3ccc(F)cc3)c3ccccc3c2=O)cc1 | -107* | -4%[46.1 µM] | / | -18% | 0%[46.1 µM]
COc1cc(Cl)c(C)cc1NC(=O)Cc1cccs1 | -19 | 4% | 3.5µM* | 12% | -12%
CCOc1ccccc1C1C2=C(COC2=O)Nc2cc3c(cc21)OCO3 (stereo not given) | -94* | ? | ? | 0% | ?
CN(C)CCNC(=O)c1cc2c(s1)-c1ccccc1OC2 | 105 | / | 25µM* | 41% | /
COc1ccc(NC(=O)CN2C(=O)NC3(CCCC3)C2=O)cc1Cl | 33 | -8% | 15% | 1% | 1%
